APE1 inh-1: inhibitors of human APE1 endonuclease; P27695; recombinant APE1, TAMRA/BHQ-2 abasic DNA cleavage fluorescence; Potency, µM (top dose mostly 65.8 µM), inactives show at the top dose activity change, negative = inhibition, most hits filed as inhibitors; hit rate 0.35% among 350,000; AID 2517;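 also: plate controls were vehicle for no effect and reference inhibitor for full effect; nearly all actives have a fitted effect of over 55% in size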
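Substrate: short duplex with […] THF abasic site, 5'-TAMRA and 3'-BHQ-2, 50 nM final. APE1 at 0.75 nM, preincubated 15 min RT with compound. Fluorescence increase from first to third read measured activity.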
WRN inhibitor: WRN helicase (human) inhibition; WRN helicase unwinding, fluorescent forked duplex, kinetic; hit rate 0.46% among 360,000; Potency, µM (highest dose often 114 µM), inactives show at the highest dose activity change, negative = inhibition, hits mostly inhibitors; also: nearly all actives have a fitted effect of over 55% in size
Target sequence (Q14191 whole entry, looked up): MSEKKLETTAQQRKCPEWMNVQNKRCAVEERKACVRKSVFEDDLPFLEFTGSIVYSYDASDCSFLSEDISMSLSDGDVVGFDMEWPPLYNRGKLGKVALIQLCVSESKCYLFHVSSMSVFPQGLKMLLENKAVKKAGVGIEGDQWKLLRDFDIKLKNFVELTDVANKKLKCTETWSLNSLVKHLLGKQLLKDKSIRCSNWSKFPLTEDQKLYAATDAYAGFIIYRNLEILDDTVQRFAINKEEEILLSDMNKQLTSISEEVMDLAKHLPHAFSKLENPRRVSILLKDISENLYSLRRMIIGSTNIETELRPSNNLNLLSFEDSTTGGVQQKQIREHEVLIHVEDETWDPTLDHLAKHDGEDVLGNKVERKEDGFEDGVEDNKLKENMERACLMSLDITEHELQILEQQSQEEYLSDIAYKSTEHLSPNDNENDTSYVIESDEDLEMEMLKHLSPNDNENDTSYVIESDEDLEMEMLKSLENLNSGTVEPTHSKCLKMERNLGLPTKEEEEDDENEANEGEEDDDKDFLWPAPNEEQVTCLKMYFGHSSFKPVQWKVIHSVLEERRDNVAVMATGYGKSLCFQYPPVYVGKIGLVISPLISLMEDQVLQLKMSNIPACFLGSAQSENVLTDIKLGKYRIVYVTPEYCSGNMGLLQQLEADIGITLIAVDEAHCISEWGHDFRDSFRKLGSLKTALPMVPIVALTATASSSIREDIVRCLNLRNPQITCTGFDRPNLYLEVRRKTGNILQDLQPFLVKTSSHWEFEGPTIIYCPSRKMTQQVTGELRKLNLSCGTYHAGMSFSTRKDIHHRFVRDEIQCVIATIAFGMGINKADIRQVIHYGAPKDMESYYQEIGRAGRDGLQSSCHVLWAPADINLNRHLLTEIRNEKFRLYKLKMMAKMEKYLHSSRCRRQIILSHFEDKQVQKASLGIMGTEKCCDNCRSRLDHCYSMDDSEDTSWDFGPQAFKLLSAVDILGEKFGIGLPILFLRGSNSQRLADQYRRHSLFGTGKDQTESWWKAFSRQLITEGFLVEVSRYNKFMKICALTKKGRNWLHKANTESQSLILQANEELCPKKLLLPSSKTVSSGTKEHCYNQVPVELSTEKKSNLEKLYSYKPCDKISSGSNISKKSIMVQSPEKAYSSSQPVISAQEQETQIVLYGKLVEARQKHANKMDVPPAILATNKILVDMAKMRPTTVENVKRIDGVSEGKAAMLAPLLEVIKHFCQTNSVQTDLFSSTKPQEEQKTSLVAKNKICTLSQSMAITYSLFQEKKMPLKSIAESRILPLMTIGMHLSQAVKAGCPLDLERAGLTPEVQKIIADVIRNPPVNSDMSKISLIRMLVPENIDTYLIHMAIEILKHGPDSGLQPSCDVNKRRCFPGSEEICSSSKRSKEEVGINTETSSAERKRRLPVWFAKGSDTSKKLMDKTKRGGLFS
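WRN at 20 nM final preincubated with compound 15 min at room temperature; reaction started with 100 nM fluorophore/quencher forked duplex oligonucleotide and 2 mM ATP final. Unwinding followed kinetically by red fluorescence (ex 525, em 598 nm).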
BLM inh-1: inhibitors of human Bloom syndrome helicase BLM; recombinant BLM DNA unwinding, fluorescence dequenching; P54132; hit rate 0.2% among 350,000; Potency, µM (series often up to 56.1 µM), without a hit: at the highest dose activity change, negative = inhibition, usual class: inhibitors; AID 2528;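 also: plate controls were vehicle for no effect and no enzyme for full effect; nearly all actives have a fitted effect of over 35% in size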
RECQ1 inh-1: inhibitors of human RECQ1 DNA helicase | RECQ1 DNA unwinding, red fluorescence kinetic read | P46063 | AID 2549 | hit rate 0.54% among 240,000 | Potency, µM (titrated, usually from 57.3 µM), for the others: at the highest dose activity, negative = inhibition, most hits filed as inhibitors;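 also: plate controls were vehicle for no effect and no enzyme for full effect; nearly all actives have a fitted effect of over 30% in size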
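50 nM RECQ1T1 preincubated 15 min with compound in Tris pH 8.0 buffer with MgCl2, DTT, Tween-20 and 2.5 ug/ml poly(dI-dC); started with 200 nM TAMRA/BHQ-2 forked duplex and 2 mM ATP. Unwinding read as fluorescence (525/598 nm), two reads 2 h apart.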
L3MBTL1 block: blocks human L3MBTL1; Potency, µM (highest dose often 57.1 µM), without a hit: at the highest dose activity, negative = inhibition, most hits filed as inhibitors; hit rate 0.66% among 230,000; AID 485360; AlphaScreen L3MBTL1–H3K9me1 peptide binding; Q9Y468; also: nearly all actives have a fitted effect of over 60% in size
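AlphaScreen assay: L3MBTL1 (50 nM final) was preincubated 30 min at room temperature with biotinylated H3(1-15)K9me1 peptide (75 nM final), then 30 min with library compounds; streptavidin donor and nickel chelate acceptor beads (10 ug/mL final) added, 30 min dark.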
DNA dye displace: DNA dye displacement counter-screen activity; shares compounds with APE1 inh-1; Potency, µM (series often up to 28.5 µM), without a hit: top-dose activity change, negative = inhibition, usual class: inhibitors; DNA fluorescent dye displacement counterscreen, fluorescence; hit rate 7% among 480;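 also: loss of thiazole orange fluorescence as the dye is displaced from duplex DNA; 0% = ThO with dsDNA and no compound and -100% = ThO without dsDNA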
Endo IV inh: blocks E. coli endonuclease IV DNA cleavage; hit rate 4% among 560; E. coli Endo IV, fluorogenic AP-site DNA cleavage; Potency, µM (titrated, usually from 27.1 µM), for inactives: at the highest dose activity change, negative = inhibition, usual class: inhibitors; AID 2565; shares compounds with APE1 inh-1;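 also: plate controls were uninhibited enzyme wells for no effect and no enzyme buffer wells for full effect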
APE1 inh-2: APE1 (human) endonuclease inhibition, confirmation. shares compounds with APE1 inh-1. purified APE1, fluorogenic abasic-site DNA cleavage. Potency, µM (titrated, usually from 57.1 µM), without a hit: at the top dose activity change, negative = inhibition, most hits filed as inhibitors. hit rate 44% among 750; also: nearly all actives have a fitted effect of over 30% in size
APE1 FP: APE1 (human) DNA binding inhibition, fluorescence polarization. APE1 binding to TAMRA-labelled double-stranded DNA, fluorescence polarization displacement. hit rate 7% among 480. shares compounds with APE1 inh-1. Potency, µM (titrated, usually from 28.5 µM), without a hit: at the top dose activity, negative = inhibition, usual class: inhibitors
BLM inh-2: confirmation of inhibitors of human Bloom syndrome helicase BLM; Potency, µM, without a hit: max response, negative = inhibition, actives largely listed as inhibitors; BLM DNA unwinding, fluorescence quenching, biochemical; hit rate 40% among 220; AID 2585; shares compounds with BLM inh-1;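 also: strand separation dequenches TAMRA so unwinding raises red fluorescence; series mostly up to about 69 µM; nearly all actives have a fitted effect of over 45% in size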
RECQ1 inh conf: confirmation of human RECQ1 helicase inhibitors; RECQ1 helicase DNA unwinding, fluorescence; Potency, µM (series often up to 229 µM), for inactives: at the top dose activity change, negative = inhibition, usual class: inhibitors; hit rate 28% among 610; shares compounds with RECQ1 inh-1; also: nearly all actives have a fitted effect of over 45% in size
ADP FP counter: displaces ADP in a fluorescence polarization counter-screen for RECQ1 hits; shares compounds with RECQ1 inh-1; ADP fluorescence polarization displacement counterscreen; Potency, µM (doses to about 228 µM), inactives show at the highest dose activity change, negative = inhibition, actives largely listed as inhibitors; hit rate 27% among 530; AID 2711; also: nearly all actives have a fitted effect of over 45% in size
RECQ1 inh-2: blocks human RECQ1 DNA unwinding; shares compounds with RECQ1 inh-1; recombinant RECQ1 DNA unwinding, red fluorescence; Potency, µM (titrated, usually from 119 µM), for inactives: top-dose activity, negative = inhibition, hits mostly inhibitors; hit rate 15% among 1,100; also: nearly all actives have a fitted effect of over 50% in size
The depositor's hits bear a star; i = inactive; ? = inconclusive; / = no result shown; [ ] = dose if it differs, or a comment. The list is not random: actives were taken first. Their share in the collection is about 0.92%. Calls follow the shape of the dose curve; as a rule, active = well fitted curve in the direction sought with a large enough effect; inconclusive = small, poorly fitted or top-dose-only effect, or another doubt; inactive = no such curve, though single readings can be large; an effect the other way counts as inactive or inconclusive. Unless noted, % is scaled to controls: 0 for no effect and ±100 for the full control effect; potency is read from the fitted curve at half-maximal effect.

SMILES	APE1 inh-1	WRN inhibitor	BLM inh-1	RECQ1 inh-1	L3MBTL1 block	DNA dye displace	Endo IV inh	APE1 inh-2	APE1 FP	RECQ1 inh conf	ADP FP counter	RECQ1 inh-2	others
COCCCNC(=O)c1ccccc1Oc1ccccc1	0.4%	2.1%	-0.4%	-7.1%	0.2%	/	/	/	/	/	/	/
Cc1ccc(N2C(=O)c3ccccc3C2C(=O)c2ccc(O)cc2O)cc1 (stereo unspecified)	6.31µM*	?	2.8%	14.1µM*	4.47µM*	1.2%	11.6%	?	-6.5%	2.7%[114 µM]	-21.6%[91.9 µM]	-17.7%
CC(C)(C)NS(=O)(=O)c1ccc2nc(NC(=O)c3ccc(N4C(=O)CCC4=O)cc3)sc2c1	-1.3%	-9.2%	-8.5%	i	40.2%	/	/	/	/	13.6%	-5.9%	/
Cc1cccc(NC(=O)CSc2nnc(-c3ccco3)c(-c3ccco3)n2)c1C	?	31.6µM*	17.8µM*	17.8µM*	?	?	29.5%	?	0.9%	/	/	-13.0%
O=C(Cc1cccs1)Nc1ccc(S(=O)(=O)Nc2ncccn2)cc1	?	?	-19.5%	?	?	/	/	/	/	/	/	?
Nc1ccc(N(CCO)CCO)cc1	20µM*	-29.7%	-26.8%	?	12.6µM*	-2.7%	6.2%	-15.3%[24.4 µM]	-11.2%	/	/	-4.6%
O=C(O)C[C@@H]1C(=O)O[C@@H]2C(COC(=O)c3cc(O)c(O)c(O)c3)O[C@@H](OC(=O)c3cc(O)c(O)c(O)c3)[C@@H](OC(=O)c3cc(O)c(O)c4c3[C@H]1[C@H](O)C(=O)O4)[C@H]2OC(=O)c1cc(O)c(O)c(O)c1 (stereo partly specified)	0.0089µM*	/	0.1µM*	0.112µM*	/	?	?	0.0022µM*	?	0.447µM*	31.6µM*	/
CCC1(c2ccccc2)NC(=O)NC1=O (stereo unspecified)	6.4%	/	2.7%	-13.6%	/	/	/	/	/	/	/	/
O=C(COC(=O)c1cccnc1Cl)NCc1ccco1	?	?	-8.0%	i	-26.5%	/	/	?	/	/	/	/
Nc1ccc(-c2nc3ccc(-c4nc5ccc(N)cc5[nH]4)cc3[nH]2)cc1	?	/	14.1µM*	25.1µM*	/	/	28.2µM*	15.8µM*	/	28.2µM*	28.2µM*	31.6µM*
O=C1CC(=O)N(Cc2ccco2)C(=S)N1	11.2µM*	10µM*	?	11.2µM*	/	3.2%	35.4%	35.5µM*	?	15.8µM*	17.2%[91.9 µM]	/
COc1cc(OC)cc(-c2nnc3n2N=C(c2ccc(OC)c(OC)c2)CS3)c1	5.1%	/	2.5%	-8.6%	/	/	/	/	/	/	/	/
Clc1cccc(CSc2ccc(-c3cccs3)nn2)c1	/	/	-11.4%	/	/	/	/	/	/	/	/	/
NC1=NC(=O)/C(=C\c2ccco2)S1	22.4µM*	50.1µM*	-22.3%	?	/	?	5.3%	?	-4.2%	/	/	-22.3%
Cn1c(SCC(=O)Nc2ccc3nc(SCC(=O)N4CCCC4)sc3c2)nnc1-c1ccc(N)cc1	10µM*	?	-28.6%	0.631µM*	/	/	/	?	/	7.08µM*	?	?
Cc1ccc(/C=c2\sc3nc(-c4ccccc4Br)nn3c2=O)o1	12.6µM*	?	-20.6%	?	/	?	8.0%	-26.4%[24.4 µM]	13.7%	/	/	32.4%
O=C(O)C1=CC(=C(c2ccc(O)c(C(=O)O)c2)c2ccc(O)c(C(=O)O)c2)C=CC1=O	0.0067µM*	/	2.82µM*	0.282µM*	?	/	2.24µM*	0.0562µM*	/	0.257µM*	0.0%[25.6 µM]	/	BLM inh-2=10.8µM*
CNc1ccc(/C=C/C(=O)c2ccc(C)cc2)cc1[N+](=O)[O-]	-11.0%	87.9%	-6.9%	?	-25.5%	/	/	/	/	/	/	52.8%
CC(C)CNC1=CC(=O)CC(c2ccco2)C1 (stereo unspecified)	6.31µM*	-21.5%	-22.6%	11.2µM*	?	0.8%	10.5%	-11.0%[24.4 µM]	-17.4%	?	?	?
CCOc1cc(N2CCOCC2)c(OCC)cc1NC(C)C(=O)N1CCN(CC)CC1 (stereo unspecified)	10µM*	?	-10.3%	?	17.8µM*	/	/	?	/	/	/	-7.2%
O=C(c1cc(C(=O)c2ccco2)cc(C(=O)c2ccco2)c1)c1ccco1	31.6µM*	-17.2%	-19.5%	35.5µM*	-8.5%	-7.4%	26.6%	?	-5.4%	/	/	-54.5%
CCC1=NN2C(=N)/C(=C\c3ccc(OCc4cc(=O)n5nc(CC)sc5n4)c(OC)c3)C(=O)N=C2S1	?	-31.6%[11.6 µM]	14.1µM*	7.08µM*	?	/	/	31.6µM*	/	/	/	?
O=C(Cn1nnc2ccccc2c1=O)N[C@@H](Cc1c[nH]c2ccccc12)C(=O)O	-0.9%	-2.9%	0.0%	7.2%	8.6%	/	/	/	/	6.2%	2.2%	/

Assay outcomes as filed in PubChem BioAssay.
